Source: PubChem BioAssay (The Scripps Research Institute Molecular Screening Center)
Shown are actives, neighbours in structure and some others; about 2.8% of the full set was active somewhere.
PME-1 inh: PME-1 (human) inhibition; Q9Y570; actives 0.53% (n = 320,000); recombinant PME-1, FP-Rh probe fluorescence polarization; inhibition, % at 5.9 µM;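 active = inhibition above the campaign mean of all compounds plus 3 SD, cut at about 26% in these data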;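 note: competitive labeling of PME-1 active site by serine hydrolase directed probe; 0% = PME-1 with DMSO and 100% = wells lacking PME-1 enzyme; inhibitors block probe labeling so polarization falls and inhibition rises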
Target sequence (Q9Y570 whole entry, looked up): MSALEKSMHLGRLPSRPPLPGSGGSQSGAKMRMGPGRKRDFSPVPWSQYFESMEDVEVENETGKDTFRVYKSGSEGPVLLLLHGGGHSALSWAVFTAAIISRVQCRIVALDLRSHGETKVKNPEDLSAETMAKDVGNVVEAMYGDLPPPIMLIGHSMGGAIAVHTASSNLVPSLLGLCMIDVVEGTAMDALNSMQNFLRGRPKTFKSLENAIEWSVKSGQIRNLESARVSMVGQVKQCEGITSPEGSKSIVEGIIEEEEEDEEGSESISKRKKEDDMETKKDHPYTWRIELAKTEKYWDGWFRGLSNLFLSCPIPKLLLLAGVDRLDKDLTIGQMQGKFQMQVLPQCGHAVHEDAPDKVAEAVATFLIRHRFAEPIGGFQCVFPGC
pPAFAH inh: pPAFAH (human) enzyme inhibition | Q13093 | recombinant pPAFAH, FP-rhodamine probe fluorescence polarization | AID 463082 | inhibition, % at 3.39 µM | actives 1.5% (n = 330,000);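 active = inhibition above the mean inhibition across the screen plus 3 SD, cut at about 25% in these data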;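 note: inhibitors block binding of the rhodamine activity-based probe so polarization drops; 0% = enzyme with DMSO and 100% = wells lacking pPAFAH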
PAFAH2 FP inh: inhibitors of human PAFAH2; Q99487; recombinant PAFAH2, FP-rhodamine activity probe, fluorescence polarization; inhibition, % at 3.39 µM; actives 0.99% (n = 340,000);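 active = inhibition above the mean over all tested compounds plus 3 SD, cut at about 30% in these data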;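 note: inhibitors block probe labeling of enzyme so polarization drops; 0% = enzyme with DMSO and 100% = wells lacking PAFAH2 protein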
PAFAH1B2 FP inh: blocks human PAF acetylhydrolase 1b catalytic subunit 2; P68402; recombinant PAFAH1B2, FP-rhodamine activity probe, fluorescence polarization; inhibition, % at 3.39 µM; actives 1.2% (n = 340,000);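 active = inhibition above the mean of all tested compounds plus 3 SD, cut at about 24% in these data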;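 note: 0% = enzyme with DMSO and 100% = wells lacking PAFAH1B2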
Fam108B counter: counter-screen for RBBP9 inhibitors: inhibitors of mouse Fam108B | recombinant Fam108B, FP-Rh probe fluorescence polarization | inhibition, % at 9.51 µM | actives 0.33% (n = 300,000);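 active = inhibition above the screen mean inhibition plus 3 SD, computed separately per campaign, cut at about 18% in these data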;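 note: inhibitors lower polarization as less probe binds the enzyme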
PAFAH1B3 FP inh: inhibitors of human PAFAH1B3. Q15102. recombinant PAFAH1B3, FP-rhodamine probe, fluorescence polarization. inhibition, % at 3.39 µM. actives 0.28% (n = 340,000);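 active = inhibition above the screen-wide average of all tested compounds plus 3 SD, cut at about 25% in these data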;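 note: 0% = enzyme with DMSO only and 100% = wells lacking PAFAH1B3 protein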
Target sequence (Q15102 whole entry, looked up): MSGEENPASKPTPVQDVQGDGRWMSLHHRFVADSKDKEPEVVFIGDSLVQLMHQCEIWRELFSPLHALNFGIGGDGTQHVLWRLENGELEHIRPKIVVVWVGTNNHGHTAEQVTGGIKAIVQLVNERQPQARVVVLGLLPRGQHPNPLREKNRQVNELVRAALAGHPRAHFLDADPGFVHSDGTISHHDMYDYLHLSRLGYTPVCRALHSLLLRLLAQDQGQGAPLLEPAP
Fam108b inh conf: confirmation of mouse Fam108b serine hydrolase inhibitors. shares compounds with Fam108B counter. recombinant Fam108b, FP-Rh probe fluorescence polarization. inhibition, % at 9.51 µM. actives 44% (n = 930). AID 1978;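 active = inhibition above a limit from the primary screen, the mean over all compounds plus 3 SD, cut at about 19% in these data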;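 note: 0% = median of active Fam108b wells and 100% = catalytically dead S170A mutant; inhibitors free the probe so polarization falls as inhibition rises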
Fam108b ABPP HTS: mouse ABHD17B inhibition; shares compounds with Fam108B counter; recombinant Fam108b, gel-based ABPP, fluorophosphonate probe; actives 44% (n = 260); AID 588649; inhibition, % at 20 µM; in the data active = inhibition above about 40%
* marks the source's active call; other numbers are inactive results; · = no result given.

SMILES | PME-1 inh | pPAFAH inh | PAFAH2 FP inh | PAFAH1B2 FP inh | Fam108B counter | PAFAH1B3 FP inh | Fam108b inh conf | others
CCc1nc2ccccc2n1CC(=O)NC1CCS(=O)(=O)C1 (centres undefined) | · | 0 | 5 | -3 | · | -3 | ·
C=CCCC(=O)N1CCCC(C(=O)c2cccc(OC)c2)C1 (centres undefined) | -2 | 4 | -8 | -2 | 2 | 4 | ·
CC(=O)Nc1ccc(NC(=O)COC(=O)c2ccc(Cl)nc2)cc1 | · | · | 1 | 0 | · | 7 | ·
CC1CCC(NC(=O)c2cc3c(s2)CCCC3)CC1 (centres undefined) | -1 | 3 | -2 | -2 | -1 | 4 | ·
Cc1ccc(NC(=O)CNC(c2ccccc2)c2ccccc2)c(F)c1 | 0 | -1 | 5 | 2 | -4 | -10 | ·
Cc1cccc(-c2nc(Nc3ccc(N4CCOCC4)cc3)c3ccccc3n2)c1 | 19 | 11 | 6 | 0 | 20* | 7 | 2
O=C(Nc1nc(-c2ccco2)c(-c2ccco2)s1)c1cnccn1 | -3 | 33* | · | · | 25* | · | 5
Cc1cc(N)ccc1-n1c(C)ccc1C | 90* | 33* | 9 | 6 | 42* | 24 | 4
CCN(CC)c1ccc(NC(=O)CSc2nc3nc(C)cc(C)c3c(=O)[nH]2)cc1 | -1 | 15 | 15 | 7 | -1 | 5 | ·
O=[N+]([O-])c1ccc(S(=O)(=O)Nc2ccc(-c3csc(-c4ccccc4)n3)cc2)cc1 | 4 | 12 | · | · | 25* | · | -7
Cc1ccc(S(=O)(=O)NCC(=O)Nc2cccnc2)cc1C | · | -3 | 2 | 10 | · | 6 | ·
CCc1cc(C(=O)O)c(NC(=O)/C=C/c2ccc(OC)c(OC)c2)s1 | 10 | 19 | 9 | 25* | 32* | 6 | 4
NNC(=O)c1oc2nc(-c3cccs3)cc(-c3ccco3)c2c1N | 14 | 32* | 15 | 11 | 24* | 6 | 24*
N#Cc1cccc(NS(=O)(=O)c2ccccc2Cl)c1 | 6 | 1 | -8 | 5 | · | 4 | ·
CCN(C(=O)COC(=O)c1cc(=O)c2ccccc2o1)c1c(N)n(Cc2ccccc2)c(=O)[nH]c1=O | -2 | 2 | -2 | 0 | 0 | -1 | ·
Cc1ccc(NC(=O)O/N=C/c2ccc(F)cc2)cc1 | 3 | -2 | 5 | 10 | 4 | 10 | ·
O=[N+]([O-])c1cccc(N/N=C/c2cccc3ccccc23)c1 | 25 | 2 | 28 | 5 | 26* | 16 | 23*
COc1ccc(C(=O)N/N=C/c2ccc(OC)c(COc3ccc(F)cc3)c2)cc1 | -20 | 9 | -24 | -5 | -14 | 7 | ·
Cc1ccnc(NC(=O)CCC(=O)c2cc(C)sc2C)c1 | 3 | 6 | 10 | 6 | -3 | 8 | ·
COc1ccccc1OCCC(=O)NNC(=O)c1ccccc1F | -6 | 1 | 4 | 5 | · | -9 | ·
COc1ccc(N/N=C(\C=N\O)C(=O)c2ccc(OC)cc2)cc1 | 57* | 12 | 20 | 8 | 47* | 19 | 42*
COc1ccccc1NC(=O)Nc1ccc(NC(=O)c2ccccc2O)cc1 | 0 | 12 | 5 | 0 | 21* | 13 | -2
COc1cc2nc(Nc3ccc(C)c(Cl)c3)nc(N)c2cc1OC | 35* | 22 | 10 | 12 | 23* | 20 | 16
CN(C(=O)c1cc2n(n1)C(C(F)(F)F)CC(c1ccco1)N2)c1ccccc1 (centres undefined) | 2 | 6 | -2 | 7 | -1 | 4 | ·
COc1cc2[nH]c(C(=O)N(C)Cc3ccccc3)cc2c(OC)c1OC | -3 | 15 | 2 | 6 | 4 | 4 | ·
SMILES | PME-1 inh | pPAFAH inh | PAFAH2 FP inh | PAFAH1B2 FP inh | Fam108B counter | PAFAH1B3 FP inh | Fam108b inh conf | others
O=C(O)c1ccc(-n2cccc2/C=C2/NC(=O)N(c3ccccc3)C2=O)cc1 | -15 | 29* | 26 | 14 | 20* | 12 | 17
Cc1cc(C)c(C(=O)OCC(=O)NCc2cccs2)c(C)c1 | 2 | 1 | -3 | 9 | 1 | 10 | ·
O=Cc1cc(N=Nc2cccc(C(=O)O)c2)ccc1O | 1 | 5 | -6 | 4 | 7 | 4 | ·
COc1cc(-c2nnc(COC(=O)c3nn(CC(C)C)c(=O)c4ccccc34)o2)cc(OC)c1OC | -2 | -1 | -5 | 1 | 7 | 5 | ·
Cc1csc(NC(=O)c2sc3nc(-c4cccs4)ccc3c2N)n1 | 45* | 9 | · | · | 31* | · | 7
CC(=O)Nc1ccc(NC(=O)CN(C)CC(=O)Nc2ccccc2Br)cc1 | -3 | -8 | -7 | 4 | -5 | 7 | ·
O=C(Nc1cc(Sc2nc3ccccc3s2)cc([N+](=O)[O-])c1)c1cccc(F)c1F | 11 | 23 | -20 | -13 | 19* | -34 | 25*
Cn1nc(-c2ccccn2)nc2c(=O)n(C)c(=O)nc1-2 | 36* | 12 | 59* | 32* | 62* | 68* | 86* | Fam108b ABPP HTS=0
CCCC(=O)Nc1sc2c(c1C#N)CCCCC2 | 4 | 0 | -3 | 9 | 70* | 1 | -6
O=C(CSc1n[nH]c(=O)[nH]c1=O)Nc1c(Cl)cc(Cl)cc1Cl | · | 2 | -10 | 0 | · | 7 | ·
O=C1c2cccc3c(O)ccc(c23)C(=O)N1Cc1ccccc1 | 26 | 31* | 50* | 26* | 28* | 35* | 28*
O=C(O)C1=CC(=C(c2ccc(O)c(C(=O)O)c2)c2ccc(O)c(C(=O)O)c2)C=CC1=O | -55 | 66* | · | · | 53* | · | 32*
Oc1c(Br)cc(/C=N/n2c(-c3ccccc3)n[nH]c2=S)c(Br)c1O | -8 | 88* | · | · | 34* | · | 41*
CCCn1c(=N)c(S(=O)(=O)c2ccccc2)cc2c(=O)n3ccccc3nc21 | 2 | 7 | 14 | 4 | -3 | 4 | ·
O=C(CNc1ccc2ccccc2c1)N/N=C/c1cc2ccccc2nc1Cl | 52* | 9 | -23 | -1 | 37* | 18 | 18
O=C(CN1CCN(Cc2ccccc2)CC1)NNC(=O)c1ccccc1 | 3 | 1 | -5 | 0 | · | -4 | ·
CC(C)[C@H](N)c1nnc(SCc2ccc(Cl)cc2)o1 | 0 | -1 | -6 | 34* | -1 | 6 | ·
COc1ccc2sc(-c3ccc(N(C)C)cc3)c(C#CC(C)(C)O)c2c1 | 10 | 15 | 1 | -2 | · | 11 | ·
O=C1C=C(O)c2cccc3cccc1c23 | 0 | 4 | 9 | 4 | -2 | 6 | ·
Nc1c(Cl)cc(-c2[nH]c3cc(C(=O)NCCO)ccc3c(=O)c2O)cc1Cl | 42* | 19 | -27 | 26* | 29* | 36* | 18
